{
  "source": "paper PMC4336329",
  "about": "(PLoS ONE, 2015)",
  "note": "Screen size: about 310,000 compounds; about 14,000 (4.5%) showed an effect of 50% or more. The effect is printed as a negative number. The sample as a whole holds a higher share of strong results than the screen did.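 Also: peak tail current of the secondary pulse compared with the same well before compound.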",
  "data": [
    {"molecular_target": "human ether-à-go-go-related gene (hERG) potassium channel (human, UniProt Q12809)", "sequence (Q12809 whole entry, looked up)": "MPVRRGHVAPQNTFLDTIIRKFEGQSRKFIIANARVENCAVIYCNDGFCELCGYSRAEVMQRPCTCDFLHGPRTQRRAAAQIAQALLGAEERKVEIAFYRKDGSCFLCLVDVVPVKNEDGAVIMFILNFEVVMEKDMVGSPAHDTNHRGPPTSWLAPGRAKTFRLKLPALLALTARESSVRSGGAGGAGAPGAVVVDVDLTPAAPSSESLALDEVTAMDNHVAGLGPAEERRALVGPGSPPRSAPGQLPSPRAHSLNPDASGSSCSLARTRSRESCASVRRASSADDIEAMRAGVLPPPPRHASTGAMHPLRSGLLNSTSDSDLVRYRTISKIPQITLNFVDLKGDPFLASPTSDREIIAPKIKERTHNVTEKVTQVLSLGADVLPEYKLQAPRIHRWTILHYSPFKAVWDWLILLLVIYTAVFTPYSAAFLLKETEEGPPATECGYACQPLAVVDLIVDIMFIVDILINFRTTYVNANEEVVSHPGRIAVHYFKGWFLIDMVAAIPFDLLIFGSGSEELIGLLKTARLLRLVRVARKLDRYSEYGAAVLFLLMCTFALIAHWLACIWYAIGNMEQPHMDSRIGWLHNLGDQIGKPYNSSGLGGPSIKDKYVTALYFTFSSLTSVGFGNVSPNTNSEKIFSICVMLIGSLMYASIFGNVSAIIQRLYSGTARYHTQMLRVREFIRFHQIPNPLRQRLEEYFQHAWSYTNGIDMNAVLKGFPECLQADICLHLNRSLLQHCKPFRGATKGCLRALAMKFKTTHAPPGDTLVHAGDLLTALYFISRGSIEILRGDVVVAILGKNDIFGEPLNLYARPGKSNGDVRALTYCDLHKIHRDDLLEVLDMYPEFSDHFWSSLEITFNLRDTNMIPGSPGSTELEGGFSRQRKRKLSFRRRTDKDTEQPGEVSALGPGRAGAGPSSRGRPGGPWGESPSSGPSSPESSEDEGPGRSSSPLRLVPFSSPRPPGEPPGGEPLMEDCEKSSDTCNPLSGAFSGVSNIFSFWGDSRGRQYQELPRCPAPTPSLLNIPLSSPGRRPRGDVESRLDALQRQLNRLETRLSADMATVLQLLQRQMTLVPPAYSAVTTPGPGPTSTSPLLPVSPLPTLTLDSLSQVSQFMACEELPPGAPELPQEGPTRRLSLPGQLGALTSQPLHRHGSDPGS", "assay": "primary screen, population patch clamp on CHO cells stably expressing hERG; higher = less effect of the substance", "units": {"hERG current change (%, negative = inhibition) at 10uM": "%"}, "values": [
      {"smiles": "CCN(CC)CCNC(=O)c1cc(-c2ccc(Br)s2)nc2ccccc12", "hERG current change (%, negative = inhibition) at 10uM": -9.2},
      {"smiles": "CCCCC(=O)Nc1nnc(SCC(=O)NCC2CCCO2)s1", "note": "(centres unmarked)", "hERG current change (%, negative = inhibition) at 10uM": -24.8},
      {"smiles": "COc1ccccc1Nc1nnc(SCc2cc(=O)n3cc(C)ccc3n2)s1", "hERG current change (%, negative = inhibition) at 10uM": -12.8},
      {"smiles": "COc1ccc(-c2cc3ccccc3n2CC(O)CNCCO)cc1.O=C(O)C(=O)O", "note": "(centres unmarked)", "hERG current change (%, negative = inhibition) at 10uM": 3.61},
      {"smiles": "CCc1nn(CC(=O)NCCCN(Cc2ccccc2)C(C)C)c(=O)c2cc3sccc3n12", "hERG current change (%, negative = inhibition) at 10uM": -43.8},
      {"smiles": "CCN1CCN(CCNC(=O)CCCn2nc(C)c3c(C)n(-c4ccc(C)cc4)nc3c2=O)CC1", "hERG current change (%, negative = inhibition) at 10uM": 0.678},
      {"smiles": "CC(C)CC(=O)Nc1cccc(-c2nc3ccccc3[nH]2)c1", "hERG current change (%, negative = inhibition) at 10uM": -16.5},
      {"smiles": "COC(=O)CSc1nnc(CNc2ccc(Cl)cc2)n1Cc1ccccc1", "hERG current change (%, negative = inhibition) at 10uM": -54.7},
      {"smiles": "COc1cc2c(cc1OC)C(c1ccccc1F)OC(=O)C2", "note": "(centres unmarked)", "hERG current change (%, negative = inhibition) at 10uM": 6.96},
      {"smiles": "CCOC(=O)Cn1c(=O)n(Cc2ccco2)c(=O)c2ccc(C(=O)NC3CCCC3)cc21", "hERG current change (%, negative = inhibition) at 10uM": -18.9},
      {"smiles": "O=C(c1ccco1)N1CCN(C(=O)c2sccc2-c2ccccc2)CC1", "hERG current change (%, negative = inhibition) at 10uM": -8.12},
      {"smiles": "CC(=O)NCc1ccc(C(=O)CCl)s1", "hERG current change (%, negative = inhibition) at 10uM": -7.15},
      {"smiles": "Cc1ccc2c(c1)nnn2C1CCN(CC(=O)NCCc2nc3ccccc3[nH]2)CC1", "hERG current change (%, negative = inhibition) at 10uM": -27.9},
      {"smiles": "COc1ccc(NC2CCN(C3CC(=O)N(c4ccc(F)c(Cl)c4)C3=O)CC2)cc1", "note": "(centres unmarked)", "hERG current change (%, negative = inhibition) at 10uM": -54.8},
      {"smiles": "Cc1ccc(OCC(=O)N(C)Cc2ccccc2)c([N+](=O)[O-])n1", "hERG current change (%, negative = inhibition) at 10uM": 3.95},
      {"smiles": "COc1ccc(OC)c(CN2CCN(C(=O)Cc3ccccc3)CC2)c1.O=C(O)C(=O)O", "hERG current change (%, negative = inhibition) at 10uM": -4.63},
      {"smiles": "CCCCn1c(-c2cccc(C)c2)nc2cc3[nH]c(=O)c(C(C)C)nc3cc21", "hERG current change (%, negative = inhibition) at 10uM": 0.235},
      {"smiles": "CCN(CC)CCn1c2c(c(SCC(=O)Nc3nccs3)nc1=O)CCCC2", "hERG current change (%, negative = inhibition) at 10uM": -59.5},
      {"smiles": "O=C(COc1ccc(/C=N/NC(=O)c2cc3ccccc3o2)cc1Br)Nc1ccccc1", "hERG current change (%, negative = inhibition) at 10uM": 19.3},
      {"smiles": "O=C1CCCN1CC1CCCN(Cc2nc(COc3ccccc3)no2)C1", "note": "(centres unmarked)", "hERG current change (%, negative = inhibition) at 10uM": 28.6},
      {"smiles": "O=C1CCC(C(=O)Nc2ccc(Cl)cc2)N1", "note": "(centres unmarked)", "hERG current change (%, negative = inhibition) at 10uM": 28},
      {"smiles": "COCCNC(=O)CN(c1ccc(OC)c(OC)c1)S(=O)(=O)c1ccc(C)cc1", "hERG current change (%, negative = inhibition) at 10uM": -8.68},
      {"smiles": "Cc1ccc(OCC(=O)Nc2ccc(CN3CCCCC3)cc2)c(C)c1", "hERG current change (%, negative = inhibition) at 10uM": -69.4},
      {"smiles": "COC(=O)c1cc(C(=O)N2CCN(c3cccc(C)c3C)CC2)cc([N+](=O)[O-])c1", "hERG current change (%, negative = inhibition) at 10uM": -39.6},
      {"smiles": "CC(=O)c1c(C)[nH]c(C(=O)CSc2nnc(-c3ccco3)n2Cc2ccccc2)c1C", "hERG current change (%, negative = inhibition) at 10uM": -61.5},
      {"smiles": "O=S(=O)(c1ccc(F)cc1)N1CCC(n2cnc3ccccc32)CC1", "hERG current change (%, negative = inhibition) at 10uM": -39.7},
      {"smiles": "COCCNC(=O)[C@H](CSCc1ccccc1)N1Cc2ccccc2C1=O", "hERG current change (%, negative = inhibition) at 10uM": -42.6},
      {"smiles": "O=C(NCCOc1ccccc1)c1cc([N+](=O)[O-])ccc1N1CCOCC1", "hERG current change (%, negative = inhibition) at 10uM": -62.1},
      {"smiles": "COC(=O)Nc1ccc(S(=O)(=O)N2CCCc3ccccc32)cc1", "hERG current change (%, negative = inhibition) at 10uM": 8.63},
      {"smiles": "CCOC(=O)N1CCN(C(=O)C2CCCN(S(=O)(=O)c3cc(C)ccc3OC)C2)CC1", "note": "(centres unmarked)", "hERG current change (%, negative = inhibition) at 10uM": -5.57},
      {"smiles": "Cc1ccc2c(c1)nnc1nnc(SCC(=O)O)n12", "hERG current change (%, negative = inhibition) at 10uM": 3.45},
      {"smiles": "Cc1ccc(C)c(NC(=O)NCCN2CCCCC2)c1", "hERG current change (%, negative = inhibition) at 10uM": -15.1},
      {"smiles": "C/C=C/c1ccc(OCCCCOc2ccccc2C(C)=O)c(OC)c1", "hERG current change (%, negative = inhibition) at 10uM": -12.1},
      {"smiles": "N#Cc1nc(-c2ccco2)oc1NCCCn1ccnc1", "hERG current change (%, negative = inhibition) at 10uM": -19.7},
      {"smiles": "CCOC(=O)c1nn(-c2ccccc2)c2nnc(Cc3ccc(Cl)cc3)c(=O)n12", "hERG current change (%, negative = inhibition) at 10uM": 3.57},
      {"smiles": "Fc1ccc2nc(Nc3nc4c(s3)CCCC4)sc2c1", "hERG current change (%, negative = inhibition) at 10uM": 3.62},
      {"smiles": "O=C1CCN(CCc2ccccc2)CCN1CCO", "hERG current change (%, negative = inhibition) at 10uM": -4.16},
      {"smiles": "O=C(Cn1cnc2c(nnn2Cc2ccccc2F)c1=O)N1CCN(c2ccccc2)CC1", "hERG current change (%, negative = inhibition) at 10uM": -31.2},
      {"smiles": "O=C(COn1nnc2ccc(S(=O)(=O)N3CCOCC3)cc21)NCCc1ccccc1", "hERG current change (%, negative = inhibition) at 10uM": -8.87},
      {"smiles": "COc1ccc(NC(=O)c2cc(S(=O)(=O)Nc3ccc(OC)cc3)cs2)cc1", "hERG current change (%, negative = inhibition) at 10uM": -3.01},
      {"smiles": "CC(=O)c1cccc(Nc2nc(-c3ccccc3)nc3ccccc23)c1.Cl", "hERG current change (%, negative = inhibition) at 10uM": 26.9},
      {"smiles": "CC(=O)NC(Cc1ccc(F)c(F)c1)C(=O)NC1CCN(C(=O)c2ccc(Cl)cc2)CC1", "note": "(centres unmarked)", "hERG current change (%, negative = inhibition) at 10uM": -56.9},
      {"smiles": "c1csc(-c2nc(N3CCOCC3)c3ccccc3n2)c1", "hERG current change (%, negative = inhibition) at 10uM": -10.1},
      {"smiles": "CC1CCN(C(=O)c2ccc(CSc3nc4ccncc4n3Cc3ccc(F)cc3)cc2)CC1", "hERG current change (%, negative = inhibition) at 10uM": -46}
    ]}
  ]
}
